SIRT5 block: SIRT5 desuccinylase inhibitors, primary screen, biochemical, fluorescence imaging, single point, set 5. NAD-dependent protein deacylase sirtuin-5, mitochondrial (Homo sapiens), Q9NXA8. Purified SirT5, succinyl-peptide AMC, trypsin-coupled fluorescence. inhibition, % at 15 µM. actives 1.1% (n = 330,000); in the data active = inhibition above about 15%
ERp5 block: inhibitors of ERp5-driven insulin aggregation, primary screen, biochemical, turbidity, absorbance 650 nm, single point; Protein disulfide-isomerase A6 (Homo sapiens), Q15084; 90 min; inhibition, % at 9.99 µM; actives 0.05% (n = 350,000); AID 651711, 2012;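 active = mean replicate inhibition above about 25%, with every replicate also reaching it, limit read from the data, passing the limit was not always enough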
DENV2 CPE: inhibitors of DENV2 cytopathic effect, primary screen, cell-based, plate reader, single concentration | DENV2-infected cells, cytopathic effect rescue | AID 651640, 2012 | actives 1.7% (n = 350,000) | CPE inhibition, % at 9.99 µM; in the data active = CPE inhibition above about 20%, passing the limit was not always enough; tested in BHK-21 cells
Rtt109 HAT inh: inhibitors of C. albicans Rtt109/Vps75 HAT, primary screen, biochemical, ThioGlo CoA-SH fluorescence, plate reader | Histone acetyltransferase RTT109 (Candida albicans (strain SC5314 / ATCC MYA-2876)), … | purified Rtt109/Vps75, 4 h | inhibition, % at 34.9 µM | actives 0.16% (n = 330,000);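 active = inhibition of at least 50% in every replicate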
PDI turbidity: inhibitors of human PDI, primary screen, biochemical, turbidity, single point, plate reader | inhibition, % at 10 µM | Protein disulfide-isomerase (Homo sapiens), P07237 | PDI insulin aggregation turbidity, A650, 90 min | actives 0.052% (n = 350,000) | AID 588391, 2011;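 active = mean inhibition across replicates of 30% or more, whatever share of single replicates reach that level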
Target sequence (P07237 whole entry, looked up): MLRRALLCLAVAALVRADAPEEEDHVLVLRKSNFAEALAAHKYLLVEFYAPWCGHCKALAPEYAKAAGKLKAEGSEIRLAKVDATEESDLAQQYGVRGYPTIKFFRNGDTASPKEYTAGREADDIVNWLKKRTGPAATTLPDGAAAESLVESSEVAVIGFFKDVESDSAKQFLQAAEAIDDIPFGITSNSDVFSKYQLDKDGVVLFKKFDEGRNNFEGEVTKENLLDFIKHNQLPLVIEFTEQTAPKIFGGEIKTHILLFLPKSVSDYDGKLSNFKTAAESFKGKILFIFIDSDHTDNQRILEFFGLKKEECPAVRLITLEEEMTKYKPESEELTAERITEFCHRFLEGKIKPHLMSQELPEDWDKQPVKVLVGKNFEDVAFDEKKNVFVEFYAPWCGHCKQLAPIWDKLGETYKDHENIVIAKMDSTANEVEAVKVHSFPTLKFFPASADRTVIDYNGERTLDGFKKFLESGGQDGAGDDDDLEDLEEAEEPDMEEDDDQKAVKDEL
Numbers stand for hits; - = inactive; ? = inconclusive; . = not tested or not shown; ! = repeats disagree. An excerpt weighted towards active compounds, which were near 2.3% of everything screened.

SMILES | SIRT5 block | ERp5 block | DENV2 CPE | Rtt109 HAT inh | PDI turbidity
C[C@H](O)C#Cc1ccc([C@H]2[C@@H](CO)N3CCCCN(C(=O)c4ccncc4)C[C@@H]23)cc1 | - | - | - | . | .
O=C(Nc1cccc(Cl)c1)Nc1cccc(C(=O)O)c1 | 23 | - | - | - | -
C[C@@H]1CN([C@@H](C)CO)C(=O)c2cc(NC(=O)Nc3ccccc3)ccc2O[C@@H](C)CCCCO[C@H]1CN(C)Cc1ccc(C(F)(F)F)cc1 | . | . | - | . | .
C[C@H](CO)N1C[C@H](C)[C@H](CN(C)Cc2ccccc2)Oc2ncc(C#Cc3cccnc3)cc2C1=O | - | - | - | . | .
C[C@]12c3[nH]c4ccc(Cl)cc4c3CCN1C(=O)[C@@H](CC(=O)NCc1cccc(C(F)(F)F)c1)C[C@@H]2C(=O)N1CCOCC1 | 39.8 | - | - | - | -
O=C(C[C@H]1CC[C@@H]2[C@H](COC[C@H](O)CN2CC2CCOCC2)O1)N1CCOCC1 | - | - | 49 | . | .
CN(C)CC(=O)N1[C@H](C(=O)NCc2ccccc2F)[C@@H](CO)[C@@H]2Cn3c(cccc3=O)[C@@H]21 | - | - | - | . | .
CN(C)C(=O)c1cccc(-c2ccc([C@H]3[C@@H](CO)N4C(=O)CN(C(=O)C5CCCCC5)C[C@@H]34)cc2)c1 | - | - | - | . | .
C/C=C/c1ccc2c(c1)O[C@H](CN(C)C(C)=O)[C@H](C)CN([C@@H](C)CO)S2(=O)=O | - | - | 45 | . | .
O=C(C[C@@H]1CC[C@@H]2NC[C@H](O)COC[C@H]2O1)Nc1ccc(-c2ccccc2)cc1 | . | . | - | . | .
O=C(c1ccccn1)N1CC(=O)N2[C@H](C1)[C@H](c1ccc(C#CC3CCCC3)cc1)[C@@H]2CO | - | - | - | . | .
C[C@@H]1CN([C@H](C)CO)S(=O)(=O)c2ccc(C#Cc3ccccc3F)cc2O[C@H]1CN(C)C(=O)c1ccc2c(c1)OCO2 | 36! | - | - | . | -
C[C@@H]1CN([C@H](C)CO)C(=O)c2cccc(NC(=O)c3ccncc3)c2O[C@H]1CN(C)Cc1ccc(C(F)(F)F)cc1 | - | - | - | . | .
c1cncc(-c2cnc3ccccc3c2)c1 | . | - | - | - | -
O=C1CCC(C(=O)N2CCCCCC2)CN1Cc1cccc(C(F)(F)F)c1 (stereo not given) | 18.1 | - | - | - | -
CC(=O)N1CC(=O)N2[C@@H](CO)[C@H](c3ccc(-c4ccc(C(=O)N(C)C)cc4)cc3)[C@@H]2C1 | 23 | - | - | . | .
CCCc1c(C(=O)N/N=C/c2ccoc2)nnn1-c1nonc1N | - | - | 20.8 | . | -
OC[C@H]1Nc2ccc(-c3ccc(F)cc3)cc2[C@H]2[C@@H]1CCN2Cc1ccc(F)cc1 | . | . | - | . | .
O=C(C[C@@H]1CC[C@@H](NC(=O)C2CCC2)[C@@H](CO)O1)NCc1ccccc1Cl | - | - | - | . | .
O=C(C1CC1)N1CC(=O)N2[C@H](CO)[C@H](c3ccc(Br)cc3)[C@H]2C1 | - | - | ? | . | .
CCC(=O)N(C)C[C@@H]1Oc2ncc(-c3ccc(F)cc3)cc2C(=O)N([C@H](C)CO)C[C@@H]1C | - | - | - | . | .
C[C@@H]1CN([C@H](C)CO)C(=O)c2cccc(NC(=O)Nc3ccccc3)c2O[C@H]1CN(C)Cc1ccc(C(=O)O)cc1 | - | - | 22 | . | .
C[C@@H]1CN([C@@H](C)CO)C(=O)c2cc(C#Cc3ccc(F)cc3)cnc2O[C@H]1CN(C)Cc1ccccn1 | - | - | - | . | .
C[C@@H]1CN([C@@H](C)CO)C(=O)c2cccc(NS(=O)(=O)c3ccccc3)c2O[C@H]1CN(C)Cc1ccc(C(F)(F)F)cc1 | - | - | - | . | .
COC(=O)[C@H]1[C@H](CO)[C@H]2Cn3c(ccc(-c4ccccc4)c3=O)[C@H]2N1CC1CCCCC1 | - | - | 45 | . | .
SMILES | SIRT5 block | ERp5 block | DENV2 CPE | Rtt109 HAT inh | PDI turbidity
COc1ccc(S(=O)(=O)Nc2ccc3c(c2)C(=O)N([C@@H](C)CO)C[C@H](C)[C@H](CN(C)S(=O)(=O)c2ccc(Cl)cc2)OCCCC[C@@H](C)O3)cc1 | 22 | - | - | . | .
Cc1cccc(N=[N+]([O-])c2cccc(C)n2)n1 | - | - | 27 | - | -
CC(C)(C)N1C(=O)c2ccc(C(=O)Nc3ccc(O)cc3)cc2C1=O | - | - | 54 | - | -
Cc1noc(C)c1NC(=O)N(C)C[C@H]1OCc2cn(nn2)CCCC(=O)N([C@@H](C)CO)C[C@@H]1C | 16! | - | - | . | -
C[C@@H]1CCCCO[C@@H](CN(C)Cc2ccc(C(=O)O)cc2)[C@H](C)CN([C@@H](C)CO)C(=O)c2cc(NC(=O)CCCN(C)C)ccc2O1 | - | - | 38 | . | .
Nc1ccc(Nc2ccncc2[N+](=O)[O-])cc1 | . | . | . | 50 | -
CCOC(=O)C(NC(=O)Nc1ccc(Cl)cn1)(Oc1ccc(F)cc1)C(F)(F)F (stereo not given) | - | - | 78 | - | -
CN(C)c1ccc(O)c2c1CC1CC3[C@@H](N(C)C)C(=O)C(C(N)=O)=C(O)[C@]3(O)C(=O)C1=C2O (stereo not given in full) | 34 | - | - | - | -
CCOC1=C2CN(S(=O)(=O)c3ccc(C)cc3)C(c3cccc(Cl)c3)CC2N(S(=O)(=O)c2ccc(Cl)cc2)C(c2ccccc2)C1 (stereo not given) | - | - | 32 | . | .
Cc1ccc(S(=O)(=O)Nc2ccc(O)c3cccnc23)cc1 | - | - | - | 128 | -
Cc1cccc(S(=O)(=O)N2CC[C@@H]3[C@H]2c2cc(-c4ccccc4F)ccc2N[C@@H]3CO)c1 | . | . | 40 | . | .
COc1ccc(OCC(=O)N2CCc3ccccc3C2)cc1 | - | - | - | - | -
C[C@@H]1CN([C@@H](C)CO)C(=O)Cc2cc(NS(=O)(=O)c3ccccc3)ccc2O[C@@H]1CN(C)Cc1ccc(-c2ccccc2)cc1 | - | - | 44 | . | .
Cc1cc(C)c(S(=O)(=O)/N=C2\C=C(Nc3ccc(C(=O)O)cc3)C(=O)c3ccccc32)c(C)c1 | - | - | - | - | -
CCCCCc1ccc(OCCOCCn2c[n+](C)c3ccccc32)c(CCCCC)c1 | . | . | . | 80.5 | -

Screening results: PubChem, Broad Institute
